Data from PubChem BioAssay (NCATS).
Records with an inconclusive call do not appear. A number with no mark means an inactive call. Activity calls are given as the source filed them. The call rests on the fitted dose curve; in most records, active means well fitted inhibition curve with a large enough effect; inconclusive means small, poorly fitted or top-dose-only effect; inactive means flat fitted curve, though single readings scatter.
Potency means the concentration at half of the fitted maximal effect.

These compounds were tested on CP237 (assay: qHTS profiling for inhibitors of Plasmodium falciparum proliferation (AID 504749; further: nearly all actives have a fitted effect of over 60% in size;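 on activity, negative = inhibition: 0% = DMSO vehicle and full inhibition = artemisinin control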)). Conditions: P. falciparum in erythrocytes, SYBR Green DNA, 72 h; series mostly up to 28.7 µM; activity, negative = inhibition: at the top concentration.
Method in brief: (§1)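 Infected RBCs, 0.3% parasitemia/2.5% Hct final; cpd 72 h, 37 C, 5% CO2; lysis buffer with saponin/triton/SYBR Green I, o/n RT dark; FI 485/535; norm. to artemisinin (0.29 uM) and DMSO.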
`CN1CCc2cc(Cl)c(O)cc2[C@H]2c3ccccc3CC[C@@H]21` was tested, and the Potency was 5.62 µM (active).
With `C#C[C@]1(O)CC[C@H]2[C@@H]3CCC4=CC(=O)CCC4=C3C=C[C@@]21CC` the Potency was 0.178 µM (active).
With `OC(O)C(Cl)(Cl)Cl` the “activity, negative = inhibition” value was 2.38%.
With `C[N+](C)(C)CCOC(=O)C(O)(c1ccccc1)c1ccccc1` the “activity, negative = inhibition” value was -0.299%.
With `C[C@]12C=CC(=O)C=C1CC[C@@H]1[C@@H]2CC[C@@]2(C)[C@H]1CC[C@]2(C)O` the “activity, negative = inhibition” value was -8.41%.
`O=C1NCN(c2ccccc2)C12CCN(CCCOc1ccc(F)cc1)CC2` was tested, and the Potency was 5.01 µM (active).

The compounds below were run on CP238 in the same assay as above. Conditions: P. falciparum in erythrocytes, SYBR Green DNA, 72 h; series mostly up to 28.7 µM; activity, negative = inhibition: at the top concentration.
Method in brief: as §1
`O=C(CCCN1CCC(n2c(=O)[nH]c3ccccc32)CC1)c1ccc(F)cc1` was tested, and the Potency was 3.55 µM (active).
In the case of `CC[C@]1(O)CC[C@H]2[C@@H]3CCC4=CCCC[C@@H]4[C@H]3CC[C@@]21C`, the “activity, negative = inhibition” value is reported as -12.3%.
With `Cc1c(Cl)c(=O)oc2cc(OP(=O)(OCCCl)OCCCl)ccc12` the Potency was 8.91 µM (active).
For `CN1C(=O)CN=C(c2ccccc2)c2cc([N+](=O)[O-])ccc21`, the “activity, negative = inhibition” value was 0.0362%.
For `CCCCCCCCC(=O)NCc1ccc(O)c(OC)c1`, the “activity, negative = inhibition” value was 3.31%.
With `c1cc2c(c(N3CCNCC3)c1)OCCO2` the “activity, negative = inhibition” value was 0.0389%.
`COc1ccc(CN2CCNCC2)c(OC)c1OC` was tested, and the “activity, negative = inhibition” value was 0.386% [at 12.8 µM].
For `Clc1ccc(CO/N=C(\Cn2ccnc2)c2ccc(Cl)cc2Cl)c(Cl)c1`, the Potency was 5.01 µM (active).
For `C[C@]12Cc3nonc3C[C@@H]1CC[C@@H]1[C@@H]2CC[C@@]2(C)[C@H]1CC[C@]2(C)O`, the “activity, negative = inhibition” value was -1.14%.
`ClC1=C(Cl)C2(Cl)C(CBr)CC1(Cl)C2(Cl)Cl` (centres undefined) was tested, and the “activity, negative = inhibition” value was 4.58%.
In the case of `CN1C[C@@H](NS(=O)(=O)N(C)C)C[C@@H]2c3cccc4c3c(cn4C)C[C@H]21`, the “activity, negative = inhibition” value is reported as -24.2%.
`CNC(=O)Oc1cccc2ccccc12` was tested, and the “activity, negative = inhibition” value was -5.49%.
For `COC(=O)C1=CCCN(C)C1`, the “activity, negative = inhibition” value was 4.04%.
With `COc1ccc(C(=O)N2CCCC2=O)cc1` the “activity, negative = inhibition” value was 2.25%.
For `Oc1c(Br)cc(Br)cc1Br`, the “activity, negative = inhibition” value was -1.73%.
For `CC(C)(O)C(Cl)(Cl)Cl`, the Potency was 10 µM (active).
For `OC(O)C(Cl)(Cl)Cl`, the “activity, negative = inhibition” value was 3.7%.
For `C[N+](C)(C)CCOC(=O)C(O)(c1ccccc1)c1ccccc1`, the “activity, negative = inhibition” value was 0.0431%.
With `C[C@]12C=CC(=O)C=C1CC[C@@H]1[C@@H]2CC[C@@]2(C)[C@H]1CC[C@]2(C)O` the “activity, negative = inhibition” value was 1.47%.

What follows are compounds tested on CP247 in the same assay as above. Conditions: P. falciparum in erythrocytes, SYBR Green DNA, 72 h; series mostly up to 28.7 µM; activity, negative = inhibition: at the top concentration.
Method in brief: as §1
`O=C(CCCN1CCC(n2c(=O)[nH]c3ccccc32)CC1)c1ccc(F)cc1` was tested, and the Potency was 3.55 µM (active).
For `CN1C(=O)[C@@H](NC(=O)c2cc3ccccc3[nH]2)N=C(c2ccccc2)c2ccccc21`, the “activity, negative = inhibition” value was -65.8%.
In the case of `Oc1ccc2[nH]cc(CCCCN3CC=C(c4ccccc4)CC3)c2c1`, the Potency is reported as 7.08 µM (active).
`CC[C@]1(O)CC[C@H]2[C@@H]3CCC4=CCCC[C@@H]4[C@H]3CC[C@@]21C` was tested, and the “activity, negative = inhibition” value was 1.47%.
`CN1C(=O)CN=C(c2ccccc2)c2cc([N+](=O)[O-])ccc21` was tested, and the “activity, negative = inhibition” value was -19.3%.
With `CCCCCCCCC(=O)NCc1ccc(O)c(OC)c1` the “activity, negative = inhibition” value was 2.84%.
In the case of `c1cc2c(c(N3CCNCC3)c1)OCCO2`, the “activity, negative = inhibition” value is reported as 0.118%.
`COc1ccc(CN2CCNCC2)c(OC)c1OC` was tested, and the “activity, negative = inhibition” value was -2.02% [at 12.8 µM].
In the case of `Nc1ccc(N)cc1`, the Potency is reported as 8.91 µM (active).
In the case of `Clc1ccc(CO/N=C(\Cn2ccnc2)c2ccc(Cl)cc2Cl)c(Cl)c1`, the Potency is reported as 4.47 µM (active).
In the case of `C[C@]12Cc3nonc3C[C@@H]1CC[C@@H]1[C@@H]2CC[C@@]2(C)[C@H]1CC[C@]2(C)O`, the “activity, negative = inhibition” value is reported as -7.98%.
For `ClC1=C(Cl)C2(Cl)C(CBr)CC1(Cl)C2(Cl)Cl` (centres undefined), the “activity, negative = inhibition” value was -7.61%.
In the case of `CN1C[C@@H](NS(=O)(=O)N(C)C)C[C@@H]2c3cccc4c3c(cn4C)C[C@H]21`, the “activity, negative = inhibition” value is reported as -14.2%.
In the case of `CNC(=O)Oc1cccc2ccccc12`, the “activity, negative = inhibition” value is reported as -12.9%.
In the case of `COC(=O)C1=CCCN(C)C1`, the “activity, negative = inhibition” value is reported as 7.63%.
For `COc1ccc(C(=O)N2CCCC2=O)cc1`, the “activity, negative = inhibition” value was 1.42%.
With `Oc1c(Br)cc(Br)cc1Br` the “activity, negative = inhibition” value was 3.45%.
With `CC(C)(O)C(Cl)(Cl)Cl` the Potency was 10 µM (active).
With `C#C[C@]1(O)CC[C@H]2[C@@H]3CCC4=CC(=O)CCC4=C3C=C[C@@]21CC` the Potency was 3.55 µM (active).
With `OC(O)C(Cl)(Cl)Cl` the “activity, negative = inhibition” value was 4.39%.
`C[N+](C)(C)CCOC(=O)C(O)(c1ccccc1)c1ccccc1` was tested, and the “activity, negative = inhibition” value was 4.04%.
`C[C@]12C=CC(=O)C=C1CC[C@@H]1[C@@H]2CC[C@@]2(C)[C@H]1CC[C@]2(C)O` was tested, and the “activity, negative = inhibition” value was 5.09%.

Each compound was assayed on CP250 in the same assay as above. Conditions: P. falciparum in erythrocytes, SYBR Green DNA, 72 h; series mostly up to 28.7 µM; activity, negative = inhibition: at the top concentration.
Method in brief: as §1
For `O=C(CCCN1CCC(n2c(=O)[nH]c3ccccc32)CC1)c1ccc(F)cc1`, the Potency was 2.82 µM (active).
`Cc1c(Cl)c(=O)oc2cc(OP(=O)(OCCCl)OCCCl)ccc12` was tested, and the Potency was 8.91 µM (active).
For `CN1C(=O)CN=C(c2ccccc2)c2cc([N+](=O)[O-])ccc21`, the “activity, negative = inhibition” value was -2.01%.
With `CCCCCCCCC(=O)NCc1ccc(O)c(OC)c1` the “activity, negative = inhibition” value was 0.524%.
In the case of `c1cc2c(c(N3CCNCC3)c1)OCCO2`, the “activity, negative = inhibition” value is reported as 1.99%.
With `C=CCOC(Cn1ccnc1)c1ccc(Cl)cc1Cl` (centres undefined) the Potency was 10 µM (active).
For `CC(Cc1ccccc1)NCc1ccccc1Cl` (centres undefined), the “activity, negative = inhibition” value was -21.5%.
In the case of `COc1ccc(CN2CCNCC2)c(OC)c1OC`, the “activity, negative = inhibition” value is reported as 6.7% [at 12.8 µM].
With `Nc1ccc(N)cc1` the Potency was 12.6 µM (active).
In the case of `Clc1ccc(CO/N=C(\Cn2ccnc2)c2ccc(Cl)cc2Cl)c(Cl)c1`, the Potency is reported as 7.08 µM (active).
With `C[C@]12Cc3nonc3C[C@@H]1CC[C@@H]1[C@@H]2CC[C@@]2(C)[C@H]1CC[C@]2(C)O` the “activity, negative = inhibition” value was -17.6%.
`ClC1=C(Cl)C2(Cl)C(CBr)CC1(Cl)C2(Cl)Cl` (centres undefined) was tested, and the “activity, negative = inhibition” value was 5.3%.
In the case of `CN1C[C@@H](NS(=O)(=O)N(C)C)C[C@@H]2c3cccc4c3c(cn4C)C[C@H]21`, the “activity, negative = inhibition” value is reported as -17.2%.
In the case of `CNC(=O)Oc1cccc2ccccc12`, the “activity, negative = inhibition” value is reported as -13.2%.
In the case of `N#Cc1nn(-c2c(Cl)cc(C(F)(F)F)cc2Cl)c(N)c1S(=O)C(F)(F)F` (centres undefined), the Potency is reported as 11.2 µM (active).
In the case of `COC(=O)C1=CCCN(C)C1`, the “activity, negative = inhibition” value is reported as 5.99%.
`COc1ccc(C(=O)N2CCCC2=O)cc1` was tested, and the “activity, negative = inhibition” value was 9.69%.
In the case of `Oc1c(Br)cc(Br)cc1Br`, the “activity, negative = inhibition” value is reported as 11.1%.
`CC(C)(O)C(Cl)(Cl)Cl` was tested, and the Potency was 12.6 µM (active).
With `OC(O)C(Cl)(Cl)Cl` the “activity, negative = inhibition” value was 7.96%.
With `C[N+](C)(C)CCOC(=O)C(O)(c1ccccc1)c1ccccc1` the “activity, negative = inhibition” value was -1.91%.
In the case of `C[C@]12C=CC(=O)C=C1CC[C@@H]1[C@@H]2CC[C@@]2(C)[C@H]1CC[C@]2(C)O`, the “activity, negative = inhibition” value is reported as 1.51%.
